Consider six molecules from PubChem BioAssay.

In assay [1] the test system is Plasmodium falciparum Sir2 (PF13_0152, Sir2A). The assay can be described thus: Plasmodium falciparum Sir2A binding compounds – biochemical, small-molecule microarray, 635 nm fluorescence, primary screen (AID 1098).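 Further: score merges spot fluorescence intensity with its signal-to-noise ratio.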 The conditions noted are these: fluorescence 635 nm, higher = more signal.
A short description of assay [2]: probe aDKK1 binding to arrayed compounds – biochemical, biotinylated probe, 635/667 nm fluorescence, primary screen (AID 1099).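 Further: score merges 667nm spot fluorescence with signal to noise across triplicate slides.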 Conditions: small-molecule microarray, higher = more signal.
A short description of assay [3]: probe aCHRDL2 binding to arrayed compounds – biochemical, biotinylated probe, 635/667 nm fluorescence, primary screen (AID 1100). Conditions: small-molecule microarray, higher = more signal.
Assay [4] in a line: change in splice reporter luminescence, either direction, cell-based, HEK293, spliceosome inhibition project, primary screen (AID 1101).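 Further: HEK293 cells carrying a splicing-competent luciferase reporter gene; test concentration not given here.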 Conditions: HEK293 splicing luciferase reporter, 24 h, higher = more signal, called active from +8 up or from −8 down. A general note: A reporter such as luciferase makes a cellular process visible.
The target in assay [5] is Fibroblast growth factor 10 (Homo sapiens) (UniProt O15520). The assay can be described thus: compounds binding fibroblast growth factor 10 – biochemical, small-molecule microarray, 635 nm fluorescence, primary screen (AID 1102). The conditions noted are these: FGF10 binding, fluorescence 635 nm, higher = more signal.
Chain of Fibroblast growth factor 10 (Homo sapiens) (O15520 whole entry, looked up): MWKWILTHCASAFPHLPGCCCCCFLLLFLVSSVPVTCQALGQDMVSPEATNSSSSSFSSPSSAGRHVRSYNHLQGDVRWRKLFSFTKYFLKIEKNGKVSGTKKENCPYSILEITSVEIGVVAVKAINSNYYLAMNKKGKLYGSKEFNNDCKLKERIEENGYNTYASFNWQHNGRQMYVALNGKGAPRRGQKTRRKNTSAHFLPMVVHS
In assay [6] the test system is glycogen synthase kinase-3 (GSK3A per assay name; protocol says GSK3B). The assay can be described thus: compounds binding glycogen synthase kinase-3 – biochemical, small-molecule microarray, 635 nm fluorescence, GSK3A, primary screen (AID 1103). Further: the record names both GSK3A and GSK3B. The conditions noted are these: fluorescence 635 nm, higher = more signal.
Assay [7] deals with Epidermal growth factor receptor (Homo sapiens) (UniProt P00533). Kind of assay: compounds binding epidermal growth factor receptor – biochemical, small-molecule microarray, 635 nm fluorescence, primary screen (AID 1104).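 Further: score merges 667 nm emission intensity with spot signal to noise over triplicate slides.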 The conditions noted are these: EGFR binding, higher = more signal.
Chain of Epidermal growth factor receptor (Homo sapiens) (P00533 whole entry, looked up): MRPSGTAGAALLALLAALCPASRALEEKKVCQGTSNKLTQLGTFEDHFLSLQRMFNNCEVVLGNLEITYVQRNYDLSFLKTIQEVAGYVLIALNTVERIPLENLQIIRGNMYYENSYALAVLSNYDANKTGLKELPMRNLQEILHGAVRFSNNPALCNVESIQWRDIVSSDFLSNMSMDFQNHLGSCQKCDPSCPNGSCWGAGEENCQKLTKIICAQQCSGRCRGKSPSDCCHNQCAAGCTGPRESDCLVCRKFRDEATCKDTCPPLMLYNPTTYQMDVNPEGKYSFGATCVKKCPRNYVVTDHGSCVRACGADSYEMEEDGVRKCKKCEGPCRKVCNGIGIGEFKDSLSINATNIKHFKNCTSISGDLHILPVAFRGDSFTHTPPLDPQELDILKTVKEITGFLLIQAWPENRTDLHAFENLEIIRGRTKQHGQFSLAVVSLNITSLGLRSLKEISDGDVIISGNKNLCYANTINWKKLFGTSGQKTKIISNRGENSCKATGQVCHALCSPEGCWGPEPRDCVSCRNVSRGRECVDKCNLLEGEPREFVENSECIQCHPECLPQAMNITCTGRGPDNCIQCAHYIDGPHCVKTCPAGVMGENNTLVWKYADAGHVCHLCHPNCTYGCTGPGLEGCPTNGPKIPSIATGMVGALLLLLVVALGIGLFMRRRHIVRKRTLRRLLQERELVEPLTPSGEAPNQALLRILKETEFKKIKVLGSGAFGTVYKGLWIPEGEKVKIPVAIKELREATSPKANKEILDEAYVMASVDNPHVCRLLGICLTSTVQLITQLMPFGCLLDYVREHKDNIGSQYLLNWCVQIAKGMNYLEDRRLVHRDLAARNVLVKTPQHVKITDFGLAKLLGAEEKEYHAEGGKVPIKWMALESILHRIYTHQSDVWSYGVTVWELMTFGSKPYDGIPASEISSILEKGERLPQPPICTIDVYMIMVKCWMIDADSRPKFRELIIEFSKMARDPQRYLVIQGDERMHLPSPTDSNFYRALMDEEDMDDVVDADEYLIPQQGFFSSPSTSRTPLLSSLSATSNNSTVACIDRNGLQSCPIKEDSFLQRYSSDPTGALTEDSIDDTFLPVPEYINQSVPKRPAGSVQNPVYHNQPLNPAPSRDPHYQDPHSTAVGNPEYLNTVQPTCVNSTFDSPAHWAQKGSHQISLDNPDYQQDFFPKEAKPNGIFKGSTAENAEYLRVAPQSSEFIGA
In assay [8] the target is Follistatin-related protein 3 (Homo sapiens) (UniProt O95633). Kind of assay: compounds binding follistatin-related protein 3 – biochemical, small-molecule microarray, 635 nm fluorescence, primary screen (AID 1105).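 Further: score merges emission near 667 nm and signal to noise per printed spot across three slides.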 Conditions: FSTL3 binding, higher = more signal.
Chain of Follistatin-related protein 3 (Homo sapiens) (O95633 whole entry, looked up): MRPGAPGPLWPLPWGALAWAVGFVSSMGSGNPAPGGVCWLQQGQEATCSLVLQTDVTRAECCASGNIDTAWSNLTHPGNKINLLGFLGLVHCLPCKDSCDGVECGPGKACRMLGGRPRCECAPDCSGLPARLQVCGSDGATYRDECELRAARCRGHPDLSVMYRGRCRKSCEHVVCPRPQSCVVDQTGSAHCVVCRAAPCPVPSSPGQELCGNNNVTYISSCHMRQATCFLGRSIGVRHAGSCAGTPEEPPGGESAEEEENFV
Assay [9] deals with Dickkopf-related protein 1 (Homo sapiens) (UniProt O94907). The assay can be described thus: small molecules binding DKK1 protein – biochemical, small-molecule microarray, 635 nm fluorescence scan, primary screen (AID 1106).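 Further: score merges emission near 667 nm with signal to noise over three replicate slides.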 Conditions: higher = more signal.
Chain of Dickkopf-related protein 1 (Homo sapiens) (O94907 whole entry, looked up): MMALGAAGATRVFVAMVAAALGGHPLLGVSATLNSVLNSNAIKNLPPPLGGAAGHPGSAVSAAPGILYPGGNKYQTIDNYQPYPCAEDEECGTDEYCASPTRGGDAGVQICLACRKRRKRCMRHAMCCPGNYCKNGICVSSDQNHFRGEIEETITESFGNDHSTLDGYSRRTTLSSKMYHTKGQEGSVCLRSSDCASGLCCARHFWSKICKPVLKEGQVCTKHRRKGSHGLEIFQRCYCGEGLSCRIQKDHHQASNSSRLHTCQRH
The subject of assay [10] is Inhibin beta A chain (activin A). The assay can be described thus: small molecules binding activin A – biochemical, small-molecule microarray, 635 nm fluorescence scan, primary screen (AID 1107).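 Further: mouse activin A protein probed at 4.33 µg/mL on printed slides; score merges bound-protein fluorescence near 667 nm with spot signal-to-noise.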 The conditions noted are these: INHBA, higher = more signal.
Assay [11] has as its system Human papillomavirus type 1a protein E7 (residues 44-93). Kind of assay: small molecules binding HPV E7 44-93 – biochemical, small-molecule microarray, residues 44-93, 635 nm fluorescence, primary screen (AID 1108).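 Further: E7 fragment applied at 1 µg/mL in TBST for 1 h at 4 C; score combines spot fluorescence with its signal to noise ratio.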 The conditions noted are these: fluorescence 635 nm, higher = more signal.
A short description of assay [12]: hepatitis C replication reporter changes, two-sided – Huh7 cells, luciferase reporter, HCV replication inhibitor project, primary screen (AID 1109).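 Further: huh7 hepatoma cells harbouring a luciferase neomycin HCV replicon reporter; luciferase luminescence as measure of HCV replicon replication; test concentration not given here.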 Conditions: Huh7 HCV replicon luciferase reporter, 48 h; higher = more signal.
Assay [13] concerns the target Left-right determination factor 2 (Homo sapiens) (UniProt O00292). Kind of assay: small molecules binding LEFTY2 protein – biochemical, small-molecule microarray, 635 nm fluorescence scan, primary screen (AID 1110). Conditions: higher = more signal.
The target of assay [14] is Calmodulin-1 (Homo sapiens) (UniProt P0DP23). Kind of assay: small molecules binding calmodulin-1 with EGTA – biochemical, small-molecule microarray, Cy5-labelled CALM1, profiling panel (AID 1111).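 Further: labelled calmodulin applied in Tris saline Tween buffer holding calcium plus EGTA and DTT.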 The conditions noted are these: Cy5-CALM1 binding fluorescence, higher = more signal.
Assay [15] shares this target. The assay can be described thus: small molecules binding Ca-loaded calmodulin-1 – biochemical, small-molecule microarray, Cy5-labelled CALM1, plus calcium, artefact control for SMM control-protein annotation, profiling panel (AID 1112).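 Further: score merges spot fluorescence with signal to noise from triplicate slides.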 Conditions: Cy5-CALM1 binding fluorescence, higher = more signal.
Assay [16] can be described thus: probe aWnt5a binding to arrayed compounds – biochemical, biotinylated probe, 635/667 nm fluorescence, primary screen (AID 1113).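 Further: score merges 667 nm fluorescence intensity with signal-to-noise per printed feature.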 Conditions: small-molecule microarray, higher = more signal.
The nature of assay [17]: probe aShh binding to arrayed compounds – biochemical, biotinylated probe, 635/667 nm fluorescence, primary screen (AID 1114).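 Further: probe is biotin-labelled aShh protein from a stem cell growth factor screen; measures binding of labelled protein to compounds printed on the slide; score merges feature fluorescence at 667 nm with signal-to-noise.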 Conditions: small-molecule microarray, higher = more signal.
Assay [18] is described as follows: probe aNog binding to arrayed compounds – biochemical, biotinylated probe, 635/667 nm fluorescence, primary screen (AID 1115).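 Further: probe is biotinylated aNog protein used at 0.15 µg/mL for 1 h at 4 C; z-score combines 667 nm fluorescence of each spot with its signal to noise.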 The conditions noted are these: small-molecule microarray, higher = more signal.
Assay [19] has as its target Torsin-1A-interacting protein 1 (Homo sapiens) (UniProt Q5JTV8). Kind of assay: compound microarray binding of lysate hLAP1 – cell lysate, small-molecule microarray, COS7 lysate, 635/667 nm fluorescence, primary screen (AID 1116). Conditions: 635 nm fluorescence, higher = more signal.
Assay [20] has as its target Alpha-bungarotoxin (Bungarus multicinctus) (UniProt P60615). The assay can be described thus: compounds binding labelled alpha-BTX control protein – biochemical, small-molecule microarray, Alexa647 label, 635/667 nm fluorescence, artefact control for SMM control protein annotation, profiling panel (AID 1117). Conditions: alpha-BTX-A647 binding fluorescence, higher = more signal.

The structures appear in SMILES notation. The source made the active and inactive calls.

Chain of Left-right determination factor 2 (Homo sapiens) (O00292 whole entry, looked up): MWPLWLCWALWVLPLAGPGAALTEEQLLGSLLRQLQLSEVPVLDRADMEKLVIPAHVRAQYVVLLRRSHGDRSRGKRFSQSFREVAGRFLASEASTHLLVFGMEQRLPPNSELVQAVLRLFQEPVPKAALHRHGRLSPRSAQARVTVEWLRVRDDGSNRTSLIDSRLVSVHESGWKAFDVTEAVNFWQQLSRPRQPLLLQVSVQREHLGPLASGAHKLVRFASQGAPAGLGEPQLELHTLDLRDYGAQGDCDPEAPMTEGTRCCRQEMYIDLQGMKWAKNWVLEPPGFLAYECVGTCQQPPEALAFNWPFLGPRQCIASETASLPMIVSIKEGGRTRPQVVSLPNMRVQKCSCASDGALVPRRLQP
Chain of Alpha-bungarotoxin (Bungarus multicinctus) (P60615 whole entry, looked up): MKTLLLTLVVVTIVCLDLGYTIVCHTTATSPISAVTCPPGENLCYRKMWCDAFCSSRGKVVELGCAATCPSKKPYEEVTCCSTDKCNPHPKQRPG
Chain of Torsin-1A-interacting protein 1 (Homo sapiens) (Q5JTV8 whole entry, looked up): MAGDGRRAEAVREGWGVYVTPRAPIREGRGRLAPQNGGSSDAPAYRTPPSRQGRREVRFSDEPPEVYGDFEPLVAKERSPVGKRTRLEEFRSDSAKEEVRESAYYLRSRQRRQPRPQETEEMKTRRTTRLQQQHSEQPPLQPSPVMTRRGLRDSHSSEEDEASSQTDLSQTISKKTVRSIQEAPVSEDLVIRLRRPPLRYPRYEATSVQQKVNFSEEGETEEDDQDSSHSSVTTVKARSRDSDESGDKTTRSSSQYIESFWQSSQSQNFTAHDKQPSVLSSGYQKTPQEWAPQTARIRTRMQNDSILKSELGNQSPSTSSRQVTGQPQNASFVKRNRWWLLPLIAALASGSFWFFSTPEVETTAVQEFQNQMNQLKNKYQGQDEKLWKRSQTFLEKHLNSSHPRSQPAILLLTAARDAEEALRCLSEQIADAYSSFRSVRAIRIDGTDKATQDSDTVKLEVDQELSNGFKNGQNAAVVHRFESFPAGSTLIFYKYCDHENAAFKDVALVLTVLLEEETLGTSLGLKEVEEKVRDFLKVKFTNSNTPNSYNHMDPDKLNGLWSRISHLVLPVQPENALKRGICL

`NC(=O)N1C(=O)C2C(C1=O)C1C=C(CCCO)C2C(c2cccs2)N1Cc1cccc(OC(F)(F)F)c1` (stereo not given): the composite z-score is 1.41 in assay [1]; -0.0349 in [2]; -0.123 in [3]; 0.493 in assay [5]; 0.177 in assay [6]; 0.121 in assay [7]. In addition, the composite z-score is 0.211 in assay [8]; -0.184 in assay [9]; 0.944 in [10]; 0.72 in assay [11]; -0.0132 in assay [13]; 0.155 in [14]. The composite z-score is 0.632 in assay [15]; -0.0721 in assay [16]; 0.723 in [17]; -0.0132 in assay [18]; 1.06 in [19]; 0.797 in [20]. For the same molecule, the z-score in [4] was 0.23 (inactive); in [12], -0.933.

In the case of `COCCCNC(=O)[C@]1(CCS(=O)(=O)c2ccccc2)N=C(c2ccc(OCCCO)cc2)O[C@@H]1c1ccccc1CN=[N+]=[N-]`, the composite z-score was found to be 1.51 in assay [1]; 1.41 in assay [2]; 1.26 in assay [3]; 1.54 in [5]; 1.32 in assay [6]; 0.233 in assay [7]. For the same molecule, the composite z-score in assay [8] was 1.2; in assay [9], -0.0602; in assay [10], 0.746; in assay [11], 0.826; in assay [13], 0.329; in assay [14], 2.49. The composite z-score is 1.12 in [15]; 0.392 in [16]; 0.536 in assay [17]; 1.54 in assay [18]; 2.7 in assay [19]; 2.16 in assay [20]. The z-score in assay [4] was -0.325 (inactive); in [12], -1.47.

Regarding `C=CCC(OC(C)=O)[C@@H]1[C@@H](N(Cc2cccc3ccccc23)C(=O)Cc2ccc(F)cc2)c2cc(OCCCO)ccc2N1C(=O)c1ccc2ccccc2n1` (stereo not given in full), the composite z-score is 0.12 in assay [1]; 0.195 in assay [2]; 0.429 in [3]; -0.0905 in assay [5]; -0.329 in assay [6]; -0.06 in assay [7]. Also, the composite z-score is -0.159 in assay [8]; -0.305 in assay [9]; 1.36 in [10]; -0.829 in assay [11]; 0.226 in [13]; 0.304 in assay [14]. Further, the composite z-score in [15] was 0.398; in assay [16], -0.18; in [17], -0.123; in [18] it was -0.432; in [19], 0.0149; in assay [20], 0.411. The z-score is 0.866 (inactive) in assay [4] and -0.562 in assay [12].

Consider `COC(=O)c1ccc([C@H](NC(=O)c2ccco2)[C@]2(C)C[C@H]2C2CCCCC2)cc1`, for which the composite z-score was -1.05 in assay [1]; 0.642 in assay [2]; 1.06 in assay [3]; -0.32 in assay [5]; -1.22 in [6]; -0.808 in [7]. Further, the composite z-score in assay [8] was -1.03; in assay [9], -1.09; in assay [10] it was 0.447; in assay [11], -0.0855; in assay [13], -1.6; in [14], 1.51. Moreover, the composite z-score in assay [15] was 1.39; in assay [16], -0.096; in assay [17], 0.142; in assay [18], 1.46; in [19] it was -0.101; in assay [20], 0.351. Besides, the z-score in [4] was 2.43 (inactive); in assay [12] it was -0.978.

In the case of `N#Cc1ccc(C(O)C2C=CC3C(=O)N(c4ccccc4)C(=O)C3N2Nc2ccccc2)cc1` (stereo not given), the composite z-score in assay [1] was 0.592; in [2] it was 0.759; in [3], 1; in [5], 0.913; in [6], -0.0985; in assay [7] it was 0.107. Moreover, the composite z-score in assay [8] is 0.391; in assay [9], -0.352; in [10], 0.877; in assay [11], 0.86; in [13], -0.224; in assay [14], 1.03. For the same molecule, the composite z-score was determined as 0.492 in assay [15]; 0.0357 in assay [16]; 0.0815 in assay [17]; 1.09 in assay [18]; 0.747 in [19]; 1.1 in assay [20]. Further, the figures for the z-score in assay [4] and in assay [12] were -1.04 (inactive) and -0.875, respectively.

With `CCOC(=O)C[C@H]1[C@H](OC(=O)c2ccc(C(=O)c3ccccc3)cc2)[C@@H](NC(=O)Cc2ccc(OC)cc2)c2cc(OCCCO)ccc2N1C(=O)c1ccccc1`, the composite z-score is -0.186 in assay [1]; 0.0467 in assay [2]; 0.521 in assay [3]; 0.281 in [5]; -0.0732 in assay [6]; 0.12 in assay [7]. The composite z-score in assay [8] is -0.0059; in assay [9] it was 0.0251; in assay [10], 0.643; in [11], 0.41; in assay [13], 0.117; in assay [14] it was 0.0574. In addition, the composite z-score in assay [15] is 0.425; in [16], 0.112; in [17], -0.237; in assay [18] it was 0.0775; in assay [19] it was 0.516; in assay [20] it was 0.168. Further, the figures for the z-score in [4] and in assay [12] were -0.449 (inactive) and -1.15, respectively.
